This is a sample that favours compounds with a hit; in the whole collection about 7.9% have one here.
KB-V1 cytotox: KB-V1 MDR subline cytotoxicity; KB-V1 MDR cells viability, CellTiter-Glo, 72 h; Potency, µM (doses to about 46.1 µM), usual class: cytotoxic; actives 3.4% (n = 400,000); further: nearly all actives have a fitted effect of over 60% in size
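Following 72 h at 37 degrees C with compound, KB-V1 cell viability was read by CellTiter-Glo luminescence, medium being phenol-red-free DMEM plus 10% FBS; concentration-response parameters came from normalized, curve-fitted qHTS data.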
HT1080-NT tox: kills 2HG-producing HT-1080-NT fibrosarcoma cells. HT-1080-NT fibrosarcoma viability, CellTiter-Glo ATP luminescence, 48 h. actives 1.6% (n = 360,000). Potency, µM (highest dose often 46.1 µM), usual class: cytotoxic. AID 686970;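 further: NT is the 2HG producing partner of a matched IDH1 knockdown line; nearly all actives have a fitted effect of over 55% in size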
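Read-out is CellTiter-Glo luminescence after 10 minutes at room temperature, following 48 hours' compound treatment of HT-1080-NT cells (750 cells/well, RPMI, 5% FBS, 37 degrees C).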
MCF10A rerep: induces DNA re-replication in MCF 10a normal breast cells; MCF 10A DNA re-replication, Hoechst nuclear intensity, 48 h; Potency, µM (titrated, usually from 46.1 µM), actives largely listed as activators; actives 2.9% (n = 350,000); further: nearly all actives have a fitted effect of over 50% in size
SW480 rerep: inducers of DNA re-replication in SW480 colon cancer cells | SW480 DNA re-replication, Hoechst DNA content imaging, 48 h | actives 1.8% (n = 340,000) | Potency, µM (titrated, usually from 46.1 µM), actives largely listed as activators; further: nearly all actives have a fitted effect of over 55% in size
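Quantitative HTS format with DMSO vehicle controls; 48 hr drug incubation at 37 C, then 40 min Hoechst staining and scanning imager measurement at 405 nm excitation.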
HT1080 IDH1KD tx: toxicity to HT-1080 IDH1 knockdown cells (counter line); actives 2% (n = 360,000); AID 686971; HT-1080 IDH1 knockdown viability, ATP luminescence, 48 h; Potency, µM (doses to about 46.1 µM), most hits filed as cytotoxic
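IDH1KD HT-1080 cells, 750/well, RPMI + 5% FBS; compound pinned after 2 h settling; 48 h, 37 °C; CellTiter-Glo luminescence; % activity normalised to DMSO and no-cell wells; curves fitted, classed by r2 and efficacy.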
KB-3-1 tox: kills parental KB-3-1 adenocarcinoma cells | KB-3-1 viability, CellTiter-Glo ATP luminescence, 72 h | Potency, µM (series often up to 46.1 µM), usual class: cytotoxic | actives 1.4% (n = 400,000) | AID 1347075; further: nearly all actives have a fitted effect of over 60% in size
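Luminescent ATP read-out (CellTiter-Glo) measures survival of drug-naive KB-3-1 cells after 72 h compound exposure at 37 °C. Titration series was screened from lowest to highest concentration, with DMSO vehicle plates as background controls.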
A number is an active result. The call rests on the fitted dose curve; in most records, active means well fitted curve in the direction sought with a large enough effect; inconclusive means small, poorly fitted or top-dose-only effect, or another doubt; inactive means no such curve, though single readings can be large; an effect the other way counts as inactive or inconclusive.

N=c1c2c(ncn1Cc1ccco1)Oc1ccc3ccccc3c1C2c1ccccc1 (stereo not given) was read as KB-V1 cytotox 7.3µM, HT1080-NT tox 16µM, MCF10A rerep 16µM, SW480 rerep inconclusive, HT1080 IDH1KD tx 23µM and KB-3-1 tox inconclusive.
COc1cccc(OC)c1C(=O)NC(=O)Nc1c(C)cccc1C was read as KB-V1 cytotox inactive, HT1080-NT tox inactive, MCF10A rerep inactive, SW480 rerep inactive, HT1080 IDH1KD tx inactive and KB-3-1 tox inactive.
Cc1ccc(OCCCn2c(-c3ccc(Cl)cc3)nc3ccccc3c2=O)cc1C was read as KB-V1 cytotox inconclusive and KB-3-1 tox inactive.
Cc1ccc2sc(N(CCCN(C)C)C(=O)CN3C(=O)c4ccccc4C3=O)nc2c1C was read as KB-V1 cytotox inactive, HT1080-NT tox 16.4µM, MCF10A rerep inactive, SW480 rerep inconclusive, HT1080 IDH1KD tx inconclusive and KB-3-1 tox inactive.
Screening CN1CCN(Cc2cc(Cl)c3cccnc3c2OC(=O)c2cccs2)CC1 returned KB-V1 cytotox 5.8µM, HT1080-NT tox inactive, MCF10A rerep inconclusive, SW480 rerep inconclusive, HT1080 IDH1KD tx inactive and KB-3-1 tox inconclusive.
CCNc1ccc(C(=O)OCC)cc1NC(=O)c1cccc(S(=O)(=O)N(C)c2ccccc2)c1 was read as KB-V1 cytotox inactive, HT1080-NT tox inactive, MCF10A rerep inactive, SW480 rerep inactive, HT1080 IDH1KD tx inactive and KB-3-1 tox inactive.
`CCC1(C)Cc2c(sc3nc(NN)n(C)c(=O)c23)CO1` (stereo not given) gave KB-V1 cytotox inconclusive, HT1080-NT tox inconclusive, MCF10A rerep 21µM, SW480 rerep inconclusive, HT1080 IDH1KD tx inconclusive and KB-3-1 tox inactive.
COc1ccc(CN2CC(=O)N(c3ccc(C)cc3)C2=S)cc1OC was read as KB-V1 cytotox inactive, HT1080-NT tox inactive, MCF10A rerep inactive, SW480 rerep inactive, HT1080 IDH1KD tx inactive and KB-3-1 tox inactive.
Screening O=C(c1cccnc1)N1CCc2ccccc2C1 returned KB-V1 cytotox inactive, HT1080-NT tox inactive, MCF10A rerep inactive, SW480 rerep inactive, HT1080 IDH1KD tx inactive and KB-3-1 tox inactive.
`Cn1c(CSc2nnc(SCc3ccccc3)s2)nc2ccccc21` gave KB-V1 cytotox 16µM, HT1080-NT tox inactive, MCF10A rerep inactive, SW480 rerep inactive, HT1080 IDH1KD tx inactive and KB-3-1 tox inactive.
COc1ccc(C2CCCN2C(=O)Nc2cccc(C(C)=O)c2)cc1OC (stereo not given) was read as KB-V1 cytotox inactive, HT1080-NT tox inactive, MCF10A rerep inactive, SW480 rerep inactive, HT1080 IDH1KD tx inactive and KB-3-1 tox inactive.
For CCOc1ccc(N=Nc2ccc(N)cc2N)cc1 the results were MCF10A rerep inactive and SW480 rerep inactive.
Screening Clc1ccc(-c2cn(-c3ccccc3)c3[n+]2CCS3)cc1 returned KB-V1 cytotox inactive, HT1080-NT tox inactive, MCF10A rerep inactive, SW480 rerep inactive, HT1080 IDH1KD tx inactive and KB-3-1 tox 13µM.
`Cc1[nH]c2ccccc2c1CCNC(=O)CCC(=O)c1ccccc1` gave KB-V1 cytotox inactive, HT1080-NT tox inactive, MCF10A rerep inactive, SW480 rerep inactive, HT1080 IDH1KD tx inactive and KB-3-1 tox inactive.
`Cn1c(CNC(=O)CNC(=O)c2cccc(Cl)c2)cc(=O)n(C)c1=O` gave KB-V1 cytotox inactive, HT1080-NT tox inactive, MCF10A rerep inactive, SW480 rerep inactive, HT1080 IDH1KD tx inactive and KB-3-1 tox inactive.
Cc1ccc2nc3c(c(Nc4ccc(C)c(C)c4)c2c1)CCC3 was read as KB-V1 cytotox 18µM and KB-3-1 tox inactive.
CCCCN(C=O)c1c(CC)nc2ccc(C(=O)NCCc3c[nH]c4ccccc34)cn12 was read as KB-V1 cytotox inactive, HT1080-NT tox inactive, HT1080 IDH1KD tx inactive and KB-3-1 tox inactive.
`COCC(C)n1c(C)cc(C(=O)CSc2nc3ccccc3c(=O)[nH]2)c1C` (stereo not given) gave KB-V1 cytotox 2.59µM, HT1080-NT tox inconclusive, MCF10A rerep inconclusive, SW480 rerep inactive, HT1080 IDH1KD tx inconclusive and KB-3-1 tox 20.6µM.
`O=C1C=C(NCCN2CCOCC2)C(=O)c2cnccc21` gave MCF10A rerep inconclusive and SW480 rerep 10.3µM.
`CC(C)NC(=O)Cn1cnc2c(cnn2-c2ccc(F)cc2)c1=O` gave KB-V1 cytotox inactive, HT1080-NT tox inactive, MCF10A rerep inactive, SW480 rerep inactive, HT1080 IDH1KD tx inactive and KB-3-1 tox inactive.
Screening O=C1c2cnc3nc(SCc4cccc(Cl)c4)nn3c2CC2c3ccccc3CCN12 (stereo not given) returned KB-V1 cytotox inactive, HT1080-NT tox inactive, MCF10A rerep 2.06µM, SW480 rerep 2.59µM, HT1080 IDH1KD tx inactive and KB-3-1 tox inactive.
COc1ccc(OCC(=O)Nc2ccccc2O)cc1 was read as KB-V1 cytotox 16.4µM, HT1080-NT tox inactive, MCF10A rerep inactive, SW480 rerep inactive, HT1080 IDH1KD tx inactive and KB-3-1 tox inactive.
`CN=C(Nc1cc(C)nn1-c1ccccc1)c1ccccc1F` gave KB-V1 cytotox inconclusive, HT1080-NT tox inactive, MCF10A rerep inconclusive, SW480 rerep inactive, HT1080 IDH1KD tx inactive and KB-3-1 tox inconclusive.
`C=CCN1C(=O)/C(=C/C(=O)OC)S/C1=N\NC(=O)c1ccccc1` gave KB-V1 cytotox inactive, HT1080-NT tox inconclusive, MCF10A rerep inconclusive, SW480 rerep inconclusive, HT1080 IDH1KD tx inconclusive and KB-3-1 tox inactive.
Screening O=C1C2CC=CCC2C(=O)N1c1ccc(OCC(O)Cn2nnc3ccccc32)cc1 (stereo not given) returned KB-V1 cytotox 14.6µM, HT1080-NT tox inactive, MCF10A rerep inactive, SW480 rerep inactive, HT1080 IDH1KD tx inactive and KB-3-1 tox inconclusive.
`COc1cc(NS(=O)(=O)c2ccc(C)c(C)c2)c(OC)cc1Cl` gave KB-V1 cytotox 18.4µM, HT1080-NT tox inactive, MCF10A rerep inconclusive, SW480 rerep inactive, HT1080 IDH1KD tx inactive and KB-3-1 tox inconclusive.
Screening Cc1c(C(=O)NCc2ccoc2)oc2ccc3c(c12)C(=O)CC(C)(C)O3 returned KB-V1 cytotox 18µM, HT1080-NT tox inactive, MCF10A rerep inconclusive, SW480 rerep inactive, HT1080 IDH1KD tx inconclusive and KB-3-1 tox inactive.
Screening O=C(N1CCN(c2ccccc2)CC1)C(F)(F)C(F)F returned KB-V1 cytotox inactive, HT1080-NT tox inactive, MCF10A rerep inactive, SW480 rerep inactive, HT1080 IDH1KD tx inactive and KB-3-1 tox inactive.

From PubChem
